Compound activity: PubChem, National Center for Advancing Translational Sciences (NCATS)
Compounds with a hit are over-represented: about 3% of the library has one in this group of screens.
Tau fluor counter: Counterscreen qHTS for Inhibitors of Tau Fibril Formation, Fluorescence Polarization | tau K18 P301L Alexa594 fluorescence, heparin fibrillization | Potency, µM (highest dose often 57.7 µM), for inactives: at the highest dose activity change, negative = decrease | actives 0.93% (n = 280,000) | AID 1463, 2008; note: potency is the fitted concentration of half-maximal effect; nearly all actives have a fitted effect of over 55% in size
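Human K18 P301L tau (15 uM unlabeled plus 0.24 uM Alexa 594-labeled, final) in 100 mM sodium acetate pH 7 was mixed with compound and 20 uM heparin and incubated 6 hr at 37 C.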
JMJD2E inh: qHTS Assay for Inhibitors of Human Jumonji Domain Containing 2E (JMJD2E) | actives 1.6% (n = 230,000) | Lysine-specific demethylase 4E (Homo sapiens), B2RXH2 | Potency, µM (highest dose often 57.1 µM), for inactives: at the top dose activity change, negative = inhibition, actives largely listed as inhibitors | AID 2147, 2009 | JMJD2E catalytic domain, FDH-coupled NADH fluorescence (FDH is formaldehyde dehydrogenase);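 note: potency is the fitted concentration of half-maximal effect; 0% = wells with enzyme and -100% = buffer wells without enzyme; nearly all actives have a fitted effect of over 50% in size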
Target sequence (B2RXH2 1-337 limits assumed): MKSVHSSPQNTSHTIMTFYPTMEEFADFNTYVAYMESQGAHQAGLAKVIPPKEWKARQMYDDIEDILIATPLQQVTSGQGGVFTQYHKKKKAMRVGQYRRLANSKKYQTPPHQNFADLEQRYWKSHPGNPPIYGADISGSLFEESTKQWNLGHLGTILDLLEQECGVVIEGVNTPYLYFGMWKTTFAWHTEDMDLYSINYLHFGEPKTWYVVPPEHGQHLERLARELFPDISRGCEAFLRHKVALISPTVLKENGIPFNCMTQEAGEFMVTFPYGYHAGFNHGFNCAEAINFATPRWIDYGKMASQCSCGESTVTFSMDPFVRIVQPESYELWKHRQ
FBPA coupling cs: qHTS Assay for Inhibitors of Fructose-1,6-bisphosphate Aldolase from Giardia Lamblia: Coupling assay counterscreen | coupling enzyme system counterscreen, AmpLite Red fluorescence | activity change, negative = inhibition, % at 58.2 µM, hits read low | actives 0.67% (n = 290,000); in the data active = activity change below about -30%
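Counterscreen lacking aldolase: glyceraldehyde-3-phosphate coupling-enzyme reagent preincubated 10 min at RT with compound (at 57.5 uM final), then substrate/coupling system with AmpLite Red added; fluorescence read at 525/598 nm after 20 min RT.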
Tau FP inhib: qHTS for Inhibitors of Tau Fibril Formation, Fluorescence Polarization | Microtubule-associated protein tau (Homo sapiens), P10636 | K18 P301L tau heparin fibrillization, Alexa594 FP, 6 h | Potency, µM (doses to about 57.7 µM), inactives show top-dose activity, negative = inhibition, hits mostly inhibitors | actives 0.39% (n = 280,000) | AID 1468, 2008; note: potency is the fitted concentration of half-maximal effect; nearly all actives have a fitted effect of over 55% in size
Target sequence (P10636 561-689 P618L limits assumed): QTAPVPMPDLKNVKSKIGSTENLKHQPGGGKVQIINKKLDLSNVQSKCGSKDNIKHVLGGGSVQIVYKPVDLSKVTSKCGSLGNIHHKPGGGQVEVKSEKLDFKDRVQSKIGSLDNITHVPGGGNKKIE
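Human tau K18 […] P301L fragment, 15 uM unlabeled plus 0.24 uM Alexa 594-labeled tau (final), with compound and 20 uM heparin in 100 mM sodium acetate pH 7; 6 hr at 37 C, then Alexa 594 FP read.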
Tau ThT inhib: qHTS for Inhibitors of Tau Fibril Formation, Thioflavin T Binding | recombinant tau K18 P301L (four-repeat tau fragment), heparin-induced fibrillization, ThT fluorescence | actives 2.1% (n = 270,000) | Potency, µM (highest dose often 57.4 µM), for inactives: at the top dose activity, negative = inhibition, most hits filed as inhibitors | Microtubule-associated protein tau (Homo sapiens), P10636; note: potency is the fitted concentration of half-maximal effect; nearly all actives have a fitted effect of over 55% in size
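Recombinant human tau K18 fragment […] carrying P301L, 15 uM unlabeled plus 0.24 uM Alexa 594-labeled, was fibrillized with 20 uM heparin in 100 mM sodium acetate pH 7 for 6 hr at 37 C; 30 uM ThT fluorescence read after 1 hr.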
* = called active by the depositor; ? = inconclusive; · = no result given; [ ] = another dose, or the depositor's remark. Unless noted, calls come from the whole dose curve; as a rule, active = well fitted curve in the direction sought with a large enough effect; inconclusive = small, poorly fitted or top-dose-only effect, or another doubt; inactive = no such curve, though single readings can be large; an effect the other way counts as inactive or inconclusive. Unless noted, % is set by controls: 0 for no effect and ±100 for the full control effect.

SMILES	Tau fluor counter	JMJD2E inh	FBPA coupling cs	Tau FP inhib	Tau ThT inhib
O=C(COc1ccccc1F)Nc1ccc(OCc2cc(=O)n3ccccc3n2)cc1	9.1%	·	·	0.6%	?
N.N.O=C(O)C1(C(=O)O)CCC1.[Pt]	-24.8%	11.2µM*	5.2	2.82µM*	3.16µM*
Cc1cccc(C2=NN(c3ccccc3)[C@H](CO)[C@H]2c2ccccc2)c1	17.8µM*[quencher]	·	2.5	?	?
CCCCC(CC)CNC(=O)c1ccc(Cn2c(=O)[nH]c3cc(OC)c(OC)cc3c2=O)cc1 (stereo unspecified)	?	·	·	?	2.6%
CCOc1ccc(/C=N/n2cc(-c3ccccc3)[nH]c2=S)cc1	-21.8%	?	-2.3	-4.6%	?
CCOC(=O)c1cc(-c2ccc(OC)cc2)n(CCC(=O)Nc2cccc(C(C)=O)c2)c1C	?	·	·	-4.0%	0.8%
CC(C)(C)OC(=O)N1CCC(c2c(C(=O)NCc3ccco3)cnn2-c2ccccc2Cl)CC1	-17.0%	·	·	-7.2%	?
Cc1c(C(=O)c2ccc(F)cc2F)c2ccccn2c1CCC#N	·	·	-40.0*	·	·
C=CCOC(=O)N[C@H](/C(C(=O)OC)=C(\C)NCc1ccccc1)c1cccc(C(F)(F)F)c1	-9.4%	2.0%	1.2	-0.7%	0.7%
COc1ccc2ncc3c(-c4ccc(C)c(C)c4)nn(CC(=O)Nc4ccccc4)c3c2c1	-22.4%	·	·	-9.5%	-13.2%
CCC(Sc1nc(C)cc(C)n1)C(=O)NC1=NN=C(c2ccc(C)cc2)CS1 (stereo unspecified)	-17.5%	-8.5%	2.4	?	31.6µM*
COc1ccc(/C=C/C(=O)Nc2ccc3nc(N4CCC(C)CC4)cc(C)c3c2)cc1OC	3.55µM*[quencher]	·	·	13.3%	3.55µM*
O=c1oc2ccccc2c(Nc2cc3ccccc3cc2O)c1[N+](=O)[O-]	7.8%	-2.7%	-56.0*	2.3%	8.6%
COc1ccc(NC(=O)/C(C#N)=C/C=C/c2ccco2)cc1	-7.3%	0.1%	0.3	8.8%	7.08µM*
CCOc1ccc(-c2[nH]ncc2Oc2ccccc2OC)c(O)c1	14.1µM*[quencher]	?	-2.7	1.3%	?
Cc1ccc(C)n1-c1ccc(N2CCOCC2)nc1	-29.1%	?	-28.1	-13.0%	12.6µM*
Cc1ccc(NC(=O)C2CCCN2S(=O)(=O)c2cccc3nsnc23)cc1Cl (stereo unspecified)	?	·	·	2.7%	-15.8%
COC(=O)c1cc(NC(=O)c2ccc(OC)cc2)c(=O)oc1C	-6.4%	-4.3%	0.5	1.7%	?
O=[N+]([O-])c1ccc(NC(=S)NCCc2ccccc2)cc1	12.6µM*[quencher]	9.0%	2.8	?	?
O=C(Nc1nnc(COc2ccc(Cl)cc2)s1)c1ccco1	-23.9%	?	5.4	?	31.6µM*
CN(C)c1ccc(NC(=O)c2ccc3nsnc3c2)cc1	-29.5%	6.8%	-0.4	5.0%	7.94µM*
O=C1Nc2ccccc2SC1c1ccccc1 (stereo unspecified)	·	·	0.6	·	·
Cc1cc(C)cc(Oc2cc(NC(=O)c3cn(C)nc3C)cc([N+](=O)[O-])c2)c1	2.51µM*[quencher]	-9.7%	-0.4	?	5.2%
COc1cccc(-c2ccc3c(N)c(C(=O)c4ccc(Br)cc4)sc3n2)c1	2.51µM*[quencher]	·	·	?	4.47µM*
COc1ccc2nc(N(Cc3cccnc3)C(=O)c3ccc(Cl)cc3)sc2c1	-17.8%	·	·	-13.2%	-12.8%
CC(C)C(C(=O)O)N1C(=O)/C(=C/c2cccn2C)SC1=S (stereo unspecified)	7.4%	-7.2%	7.9	1.0%	?
